Source: PubChem BioAssay AID1159580 (chemical genetic matrix, 2015)
Hit rate of the full screen: of about 5,500 compounds, about 2,000 (36%) were called active. Inconclusive results (about 18%) are left out. No stated cut-off is given here; in the data, active means normalized growth mostly below about 0.91 (no sharp cut-off); inconclusive means no clear call, values can overlap the other calls; inactive means mostly above about 0.92. The list shows a part of the results.

Experiment: chemical genetic growth profiling, strain panel (AID 1159580);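 further: tested at 20 µM; growth read once vehicle control cultures reached saturation at 30 °C; 1 = growth at the plate median or of vehicle wells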
Conditions: growth OD

Measured: normalized growth

N#CCC(=O)N(Cc1ccccc1F)C(=O)NC1CCCCC1
inactive: S. cerevisiae deletion strains, locus YAL013W, strain DEP1, stronger effect = lower value 0.993 | S. cerevisiae deletion strains, locus YBR229C, strain ROT2, stronger effect = lower value 1.01 | S. cerevisiae deletion strains, locus YDL101C, strain DUN1, stronger effect = lower value 0.994 | S. cerevisiae deletion strains, locus YDL134C, strain PPH21, stronger effect = lower value 0.98 | S. cerevisiae deletion strains, locus YDR150W, strain NUM1, stronger effect = lower value 0.997 | S. cerevisiae deletion strains, locus YEL061C, strain CIN8, stronger effect = lower value 1 | S. cerevisiae deletion strains, locus YGR078C, strain PAC10, stronger effect = lower value 0.994 | S. cerevisiae deletion strains, locus YGR229C, strain SMI1, stronger effect = lower value 0.987 | S. cerevisiae deletion strains, locus YHR030C, strain SLT2, stronger effect = lower value 0.957 | S. cerevisiae deletion strains, locus YHR087W, strain rtc3, stronger effect = lower value 0.974 | S. cerevisiae deletion strains, locus YJR043C, strain POL32, stronger effect = lower value 0.994 | S. cerevisiae deletion strains, locus YJR075W, strain HOC1, stronger effect = lower value 0.963 | S. cerevisiae deletion strains, locus YKL190W, strain CNB1, stronger effect = lower value 1 | S. cerevisiae deletion strains, locus YLR039C, strain RIC1, stronger effect = lower value 0.915 | S. cerevisiae deletion strains, locus YLR058C, strain SHM2 (second series), stronger effect = lower value 1 | S. cerevisiae deletion strains, locus YLR085C, strain ARP6, stronger effect = lower value 0.989 | S. cerevisiae deletion strains, locus YLR262C, strain YPT6, stronger effect = lower value 0.935 | S. cerevisiae deletion strains, locus YML094W, strain GIM5, stronger effect = lower value 0.996 | S. cerevisiae deletion strains, locus YMR219W, strain ESC1, stronger effect = lower value 0.998 | S. cerevisiae deletion strains, locus YMR263W, strain SAP30, stronger effect = lower value 1 | S. cerevisiae deletion strains, locus YMR307W, strain GAS1, stronger effect = lower value 0.913 | S. cerevisiae deletion strains, locus YNL153C, strain GIM3, stronger effect = lower value 0.988 | S. cerevisiae deletion strains, locus YNL298W, strain CLA4 (second series), stronger effect = lower value 1.01 | S. cerevisiae deletion strains, locus YNL322C, strain KRE1, stronger effect = lower value 1.01 | S. cerevisiae deletion strains, locus YNR030W, strain Alg12, stronger effect = lower value 0.986 | S. cerevisiae deletion strains, locus YPL055C, strain LGE1, stronger effect = lower value 1.01 | S. cerevisiae deletion strains, locus YPL241C, strain CIN2, stronger effect = lower value 0.994 | S. cerevisiae deletion strains, locus YPR135W, strain CTF4, stronger effect = lower value 0.866 | S. cerevisiae strains, strain wild type, stronger effect = lower value 0.997
